Source: PubChem BioAssay AID1851 (National Center for Advancing Translational Sciences (NCATS), 2009)
The whole screen tested about 16,000 compounds, of which about 4,000 (25%) were called active. Roughly 26% stayed inconclusive and do not appear here. The call rests on the fitted dose curve; in most records, active means well fitted curve in the direction sought with a large enough effect; inconclusive means small, poorly fitted or top-dose-only effect, or effect the other way; inactive means no such curve, though single readings can be large or run the other way. Not all results are given here.

target: Cytochrome P450 2C9 (Homo sapiens) (UniProt P11712); assay: Cytochrome panel assay with activity outcomes; conditions: recombinant CYP, pro-luciferin dealkylation, luminescence, p450-cyp2c9; series mostly up to 57.1 µM; activity, negative = inhibition: at the top concentration
On the % scale 0 is the no-effect control and ±100 the full control effect.

Chain of Cytochrome P450 2C9 (Homo sapiens) (P11712 whole entry, looked up): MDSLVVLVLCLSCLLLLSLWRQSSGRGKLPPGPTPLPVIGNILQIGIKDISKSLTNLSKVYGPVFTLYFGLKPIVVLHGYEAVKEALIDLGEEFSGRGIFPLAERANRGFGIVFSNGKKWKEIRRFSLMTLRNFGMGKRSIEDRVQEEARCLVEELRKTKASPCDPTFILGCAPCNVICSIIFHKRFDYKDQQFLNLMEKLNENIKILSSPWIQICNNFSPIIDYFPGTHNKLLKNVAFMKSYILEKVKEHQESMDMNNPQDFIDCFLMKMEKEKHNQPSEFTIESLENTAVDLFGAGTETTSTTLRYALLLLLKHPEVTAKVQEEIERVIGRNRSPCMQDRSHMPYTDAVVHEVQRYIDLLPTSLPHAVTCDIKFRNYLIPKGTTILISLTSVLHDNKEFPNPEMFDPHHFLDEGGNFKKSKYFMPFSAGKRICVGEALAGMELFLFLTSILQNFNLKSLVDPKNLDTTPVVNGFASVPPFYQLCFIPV

activity, negative = inhibition, inactive:
Cc1c(/C=C2\SC(=O)N(CC(=O)Nc3ccc4c(c3)OCO4)C2=O)c2ccccc2n1C -9.41%, Cc1cccc(C)c1NC(=O)c1cc2c(=O)c3ccccc3oc2nc1C(F)(F)F -34.5%, c1c[nH]c(CN2CCN(Cc3ncc[nH]3)CC2)n1 -13% [at 11.4 µM], O=C(c1cnccn1)N1CCC2(CC1)CN(C(c1ccccc1)c1ccccc1)C2 1.03%, CCCNC(=O)OC[C@@H]1O[C@H](CCO/N=C\[C@@H](C)[C@H](OCc2ccccc2)C(C)C)C=C[C@@H]1Oc1ccc(OC)cc1 -22.3% [at 11.4 µM], CC[C@H](CN(C)C)C(=O)c1ccco1 0.0002% [at 11.4 µM], CO/N=C\[C@@H](C)[C@H](OCc1ccccc1)C(C)C -6.92% [at 11.4 µM], COC(=O)[C@@H]1CC[C@H](C)[C@@H](c2ccc(C)cc2)N1C(=O)c1ccc(/C=N\OC[C@@H](C)[C@H](OCc2ccccc2)C(C)C)cc1 -24.2% [at 11.4 µM], CO[C@@H]1/C=C\CC(=O)N[C@@H](C)C(=O)OC[C@@H](OC)[C@H](C)/C=C\CC(=O)OC[C@H]1C 9.15% [at 11.4 µM], Cn1c(=O)[nH]c(=O)c2c1nc(CN1CCOCC1)n2CCCO 23.1%, O=C1C2[C@@H](c3ccccc3)N[C@@H](c3ccccc3)C1[C@H](c1ccccc1)N[C@H]2c1ccccc1 -3.9% [at 11.4 µM], C[C@@H]1CCCN(CP(=O)(c2ccccc2)c2ccccc2)C1 -15.6% [at 11.4 µM], Cc1ncc([N+](=O)[O-])n1CC(=O)NCc1ccccc1 -11.2%, Nc1nc2c(nc(Br)n2[C@@H]2O[C@H]3COP(=O)(O)O[C@H]3[C@@H]2O)c(=O)[nH]1 -3.31%, Cc1c(S(=O)(=O)O)ccc(N=Nc2c(O)c(C(=O)O)cc3ccccc23)c1Cl -11.1% [at 11.4 µM], COC(=O)[C@]1(C)CCC(c2ccc(C)cc2)=C(CC(=O)O)C1 3.21% [at 11.4 µM], Cc1ccc(OCC(=O)NNC(=O)c2cccnc2)cc1 0.128%, O=C(O)CC/C=C\C[C@@H]1CO[C@H](c2ccccc2Cl)O[C@@H]1c1ccccc1O -16.7%, c1cncc(-c2cncnc2-n2ccnc2)c1 8.83% [at 2.29 µM], O=CN[C@@H](Cc1cnc[nH]1)C(=O)O -3.85% [at 11.4 µM], C[C@H](C(=O)c1ccncc1)c1ccccn1 -11.4% [at 11.4 µM], c1csc(CNc2ccnc(-c3ccoc3)n2)c1 -25.1% [at 2.29 µM], Cn1c(=O)c2[nH]c(CCCCc3nc4ccccc4[nH]3)nc2n(C)c1=O 2.16% [at 11.4 µM], c1ccc(Nc2ncnc3ccc(-c4ccoc4)cc23)cc1 1.19% [at 2.29 µM], Cc1noc(C)c1-c1cncnc1Nc1ccccc1 -0.353% [at 2.29 µM], CCOC(=O)N1CCN(C(=O)c2cnc3n(c2=O)CCS3)CC1 -2.54%, NC(=O)C1(N2CCCCC2)CCN(C(=O)c2ccc(-n3cnnn3)cc2)CC1 -20.9%, NC(=O)C1(N2CCCCC2)CCN(C(=S)Nc2ccc(Cl)cc2)CC1 -18%, O=C(c1ccc2nc3ccc(Cl)cc3c(=O)n2c1)N1CCOCC1 -4.27%, Cc1cc(C)cc(NC(=O)C/C(N)=N/O)c1 -16%, O=[N+]([O-])c1ccc2c(c1)Cc1cc(N=Cc3ccc4c(c3)OCO4)ccc1-2 -3.27% [at 11.4 µM]

AC50, active:
CCN(CC)C(=O)C1CCCN(c2ccc([N+](=O)[O-])cc2/C=N/NC(=O)c2ccc([N+](=O)[O-])cc2)C1 (stereo not given) 12.6 µM, CCC/C=C(\CCC)C(NS(=O)(=O)c1cccs1)c1ccc(C(=O)OC)cc1 (stereo not given) 2 µM, CN(C)c1ncc2nc(CCc3ccccc3)c(=O)n(CCC#N)c2n1 15.8 µM, CCOC(=O)CNc1c(-c2ccccc2)nc2ccc(Cl)cn12 2.82 µM, O=c1c(C=Nc2ccc(Oc3ccccc3)cc2)c[nH]n1-c1cccc(Cl)n1 6.31 µM, Fc1ccc(-c2cnc(-c3cccs3)o2)cc1 12.6 µM, COc1ccc(-c2n[nH]c(C)c2-c2ccc(Cl)cc2)c(O)c1 10 µM, O=c1cnc2cnc(N3CCOCC3)nc2n1CCc1ccccc1 10 µM, COC(=O)c1sccc1NC(=O)CSc1ccc(Cl)cc1 15.8 µM, O=C(c1cnccn1)N1CCC2(CCCN(c3cccc(-c4ccccc4)c3)C2)CC1 20 µM, Clc1ccc2c(c1)C1=C(C(c3ccncc3)O2)C(c2ccc(Br)cc2)n2ncnc2N1 (stereo not given) 1.41 µM, Cc1cccc(-n2nc([N+](=O)[O-])c(=NCc3cccnc3)n2O)c1 10 µM, Cc1ccc(S(=O)(=O)N2CCN(C(=O)c3ccccc3)C2C(C)C)cc1 (stereo not given) 25.1 µM, O=C(c1cc2sccc2n1Cc1ccccc1)N1CCN(c2nc3ccccc3s2)CC1 2.82 µM
